Reference: PubChem BioAssay
A number with no mark means an inactive call. Activity calls are given as the source filed them.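 Rule for the calls, unless noted: active = mean inhibition over 43.08%, the solvent-only control mean plus 3 SD; inactive = the rest.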

Key:
[1] = target: Nuclear receptor coactivator 3 (Homo sapiens) (UniProt Q9Y6Q9); assay: SRC3 coactivator transcriptional activity inhibitors, confirmation, cell-based, luminescence, quadruplicate (AID 588792); settings: HEK293 GAL4-SRC3 luciferase reporter, at 3.6 µM, stronger effect = higher value;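 note: 0% = DMSO treated cells and 100% = gossypol at 36 µM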
[2] = test system: transactivating tegument protein VP16 (Human herpesvirus 1), Gal4-VP16 luciferase reporter; assay: VP16 transactivation inhibitors, counter-screen for SRC3 inhibitor project, cell-based, luminescence, high throughput (AID 588794; in the data active = inhibition above about 30%); settings: mammalian cells, VP16-driven luciferase reporter luminescence; at 3.6 µM; stronger effect = higher value

Nuclear receptor coactivator 3 (Homo sapiens), sequence (Q9Y6Q9 whole entry, looked up, the tested form may be a part): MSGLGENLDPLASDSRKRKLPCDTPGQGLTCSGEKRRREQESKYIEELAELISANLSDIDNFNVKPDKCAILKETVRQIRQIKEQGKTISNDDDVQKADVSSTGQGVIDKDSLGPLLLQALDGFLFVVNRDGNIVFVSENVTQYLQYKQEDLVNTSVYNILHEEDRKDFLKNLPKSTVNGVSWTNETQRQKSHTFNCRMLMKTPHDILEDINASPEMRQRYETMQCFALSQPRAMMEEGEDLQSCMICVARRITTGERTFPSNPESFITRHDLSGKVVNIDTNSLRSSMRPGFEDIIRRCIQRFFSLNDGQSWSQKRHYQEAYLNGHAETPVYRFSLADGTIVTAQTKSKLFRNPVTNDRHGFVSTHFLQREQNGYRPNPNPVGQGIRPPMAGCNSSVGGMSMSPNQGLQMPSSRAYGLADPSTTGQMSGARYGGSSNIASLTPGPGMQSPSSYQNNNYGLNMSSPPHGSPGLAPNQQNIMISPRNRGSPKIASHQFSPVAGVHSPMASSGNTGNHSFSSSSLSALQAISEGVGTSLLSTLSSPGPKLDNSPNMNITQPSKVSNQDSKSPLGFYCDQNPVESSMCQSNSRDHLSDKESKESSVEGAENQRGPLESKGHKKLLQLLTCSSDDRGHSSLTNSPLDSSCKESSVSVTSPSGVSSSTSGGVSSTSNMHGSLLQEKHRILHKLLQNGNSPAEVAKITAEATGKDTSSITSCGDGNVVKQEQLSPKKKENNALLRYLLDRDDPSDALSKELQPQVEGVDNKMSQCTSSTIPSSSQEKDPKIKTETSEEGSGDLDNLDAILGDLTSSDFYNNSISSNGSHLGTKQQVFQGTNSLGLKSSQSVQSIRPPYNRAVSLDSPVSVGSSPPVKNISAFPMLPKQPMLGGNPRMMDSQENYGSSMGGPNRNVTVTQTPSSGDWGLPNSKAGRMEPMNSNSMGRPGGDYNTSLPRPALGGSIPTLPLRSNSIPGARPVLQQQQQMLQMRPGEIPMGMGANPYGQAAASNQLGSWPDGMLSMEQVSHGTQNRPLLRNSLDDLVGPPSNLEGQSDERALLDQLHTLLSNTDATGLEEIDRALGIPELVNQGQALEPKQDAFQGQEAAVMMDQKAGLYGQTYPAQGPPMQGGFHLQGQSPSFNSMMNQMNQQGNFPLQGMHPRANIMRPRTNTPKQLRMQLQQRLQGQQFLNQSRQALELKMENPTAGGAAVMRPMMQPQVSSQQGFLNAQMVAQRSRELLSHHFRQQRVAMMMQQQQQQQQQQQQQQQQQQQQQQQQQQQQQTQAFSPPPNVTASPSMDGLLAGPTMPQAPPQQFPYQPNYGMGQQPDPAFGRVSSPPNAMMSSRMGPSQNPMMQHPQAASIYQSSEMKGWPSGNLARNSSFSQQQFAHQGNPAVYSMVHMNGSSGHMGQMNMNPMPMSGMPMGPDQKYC

Compound	inhibition [1]	inhibition [2]
COc1cc(/C=C2/SC(=S)N(c3ccccc3)C2=O)ccc1Oc1nc(N2CCOCC2)nc(N2CCOCC2)n1	4.82%	-7.44%
COc1ccc(CCN2C(=O)c3cccc4c(C(=O)N5CCCCC5)ccc(c34)C2=O)cc1OC	-2.54%	3.93%
O=C(N/N=C/c1c(O)ccc2ccccc12)c1ccc(Br)o1	57.3% (active)	43.2% (active)
CCCN1C(=O)c2ccccc2NC1c1ccc(Cl)c(Cl)c1 (centres undefined)	17.8%	22.1%
Cc1noc(C)c1CN1C(=O)NC2(CCCCCCC2)C1=O	0.62%	-10.4%
O=C(Nc1ccn(Cc2ccccc2F)n1)c1ccc(COc2ccccc2Cl)cc1	10.9%	22.1%
Nc1nc(NCc2ccco2)nc(N2CCCCCC2)c1[N+](=O)[O-]	-0.71%	18%
O=C(NC(=S)Nc1cccc2cnccc12)c1ccccc1	51.4% (active)	44.1% (active)
Cc1ccc(C(=O)N/N=C/c2ccc(-c3cccc(C(F)(F)F)c3)o2)cn1	6.91%	4.45%
CN1C/C(=C/c2cccnc2)C(=O)/C(=C/c2cccnc2)C1	23.5%	54.1% (active)
CC(=O)c1ccc(Nc2c3c(nc4ccccc24)CCCC3)cc1	32.7%	-3.62%
Cn1c(=O)n(C)c2cc(NS(=O)(=O)c3ccc(C(C)(C)C)cc3)ccc21	16.6%	14.9%
